Results filed as inconclusive are left out. The source made the active and inactive calls. The calls were made as follows, unless noted: active = hit-call score of the fitted dose curve at least 0.9, where 1 is the maximum; inactive = score below 0.9.

Assay [1] can be described thus: ATG_NFI_CIS: Attagene CIS-FACTORIAL HepG2 Assay for human Nuclear Factor I (NFI) (AID 2282989). Conditions: HepG2 cis-regulatory reporter, NFI response element transcription; actives raise or lower the signal. In outline: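 Read-out: reporter mRNA via RT-PCR plus capillary electrophoresis with fluorescence detection. Transiently transfected HepG2 (endogenous TF activity on cis promoters), 24 h compound exposure; gain or loss of signal fitted against DMSO.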

The target in assay [2] is Myc proto-oncogene protein (Homo sapiens) (UniProt P01106). Briefly: ATG_Myc_CIS: Attagene CIS-FACTORIAL HepG2 Assay for human Myelocytomatosis (Myc) Proto-Oncogene Transcription Factor (AID 2282990). Conditions: HepG2, Attagene cis-reporter transcription factor activity; actives raise or lower the signal. In outline:
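After 24 h chemical treatment of HepG2 cells carrying multiplexed cis-regulated reporter constructs, reporter transcripts quantified by RT-PCR and capillary electrophoresis of fluorescent fragments. Gain or loss fitted against DMSO baseline.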

Assay [3] is described as follows: ATG_NRF2_ARE_CIS: Attagene CIS-FACTORIAL HepG2 Assay for human Nuclear Factor Erythroid 2 Related Factor 2 (NFR2) response to Antioxidant Response Elements (ARE) (AID 2282992).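 As to AC50: reporter mRNA level measured by RT-PCR and capillary electrophoresis fluorescence.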 Conditions: HepG2 Attagene ARE/NRF2 reporter, transcription factor activity; actives raise or lower the signal. In outline:
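Fluorescence intensity of reporter-specific cDNA fragments, separated by capillary electrophoresis, reflects mRNA induction in transfected HepG2 cells at 24 h. Activity is fitted bidirectionally, DMSO serving as baseline.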

A short description of assay [4]: ATG_Oct_MLP_CIS: Attagene CIS-FACTORIAL HepG2 Assay for human Octamer-Binding Transcription Factor (Oct) (AID 2282993). The following applies: HepG2 Attagene cis-factorial Oct reporter, mRNA; actives raise or lower the signal. In outline: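 Read-out: reporter mRNA via RT-PCR plus capillary electrophoresis of 6-FAM-labelled fragments. Transiently transfected HepG2, 24 h exposure, endogenous TF activity on cis elements. Gain or loss of signal fitted relative to DMSO.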

For assay [5], the target named is Cellular tumor antigen p53 (Homo sapiens) (UniProt P04637). Briefly: ATG_p53_CIS: Attagene CIS-FACTORIAL HepG2 Assay for human p53 Transcription Factor (AID 2282994). The following applies: HepG2 p53 cis-element reporter, Attagene mRNA; actives raise or lower the signal. In outline: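 Transiently transfected HepG2 (multiple cis reporter transcription units); exposure 24 h; reporter RNA via RT-PCR, 6-FAM extension, 2 h HpaI digest at 37 C, CE detection; DMSO baseline.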
Chain of Cellular tumor antigen p53 (Homo sapiens) (P04637 whole entry, looked up): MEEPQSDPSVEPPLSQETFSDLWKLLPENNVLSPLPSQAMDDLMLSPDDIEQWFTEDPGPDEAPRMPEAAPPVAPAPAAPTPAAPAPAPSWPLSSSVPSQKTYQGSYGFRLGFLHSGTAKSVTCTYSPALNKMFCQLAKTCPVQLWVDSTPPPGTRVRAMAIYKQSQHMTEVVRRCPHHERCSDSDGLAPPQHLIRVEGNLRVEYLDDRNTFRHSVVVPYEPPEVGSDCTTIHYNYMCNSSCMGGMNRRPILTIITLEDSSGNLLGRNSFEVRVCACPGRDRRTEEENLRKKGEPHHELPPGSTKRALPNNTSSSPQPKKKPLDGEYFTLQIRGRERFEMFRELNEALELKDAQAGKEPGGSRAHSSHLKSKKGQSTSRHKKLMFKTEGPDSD

Assay [6] addresses Peroxisome proliferator-activated receptor gamma (Homo sapiens) (UniProt P37231). The assay can be described thus: ATG_PPARg_TRANS: Attagene TRANS-FACTORIAL HepG2 Assay for human Peroxisome Proliferator-activated Receptor-gamma (PPARg) (AID 2283007; active = hit-call score of the fitted dose curve at least 0.9, where 1 is the maximum). Put shortly: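 Human hepatoma HepG2, transient MRTU transfection, 24 h treatment. mRNA reporter signal by RT-PCR plus capillary electrophoresis, fluorescence detection; fitted for increase over DMSO negative control.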

Assay [7] addresses Nuclear receptor subfamily 1 group I member 2 (Homo sapiens) (UniProt O75469). Briefly: ATG_PXR_TRANS: Attagene TRANS-FACTORIAL HepG2 Assay for human Pregnane X Receptor (PXR) (AID 2283008; active = hit-call score of the fitted dose curve at least 0.9, where 1 is the maximum). Put shortly: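 Transient HepG2 transfectants carrying multiplexed reporter transcription units; PXR activity read through a Gal4 chimera. 24 h exposure. RT-PCR/CE fluorescence; upward curve fit referenced to DMSO.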

Assay [8] addresses human Retinoic Acid Receptor beta (RARb), RARB (gene 5915) (UniProt P10826). Briefly: ATG_RARb_TRANS: Attagene TRANS-FACTORIAL HepG2 Assay for human Retinoic Acid Receptor beta (AID 2283004; active = hit-call score of the fitted dose curve at least 0.9, where 1 is the maximum). Put shortly: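 Induction of reporter mRNA from a chimeric RARb-Gal4 construct was measured by RT-PCR, FAM labelling, HpaI digestion and capillary electrophoresis. Measurements followed 24 h compound treatment of transiently transfected human HepG2 liver cells, with DMSO as baseline.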

Assay [9] has as its target Retinoic acid receptor alpha (Homo sapiens) (UniProt P10276). Briefly: ATG_RARa_TRANS: Attagene TRANS-FACTORIAL HepG2 Assay for human Retinoic Acid Receptor alpha (RARa) (AID 2283005; active = hit-call score of the fitted dose curve at least 0.9, where 1 is the maximum). In outline:
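Reporter transcripts, measured by RT-PCR with fluorescent labeling and capillary electrophoresis after 24 h dosing, reflect activity of an exogenous human RARa–GAL4 fusion in transiently transfected HepG2. Fitted for increase relative to DMSO.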

Assay [10] deals with human Retinoic Acid Receptor gamma (RARg), RARG (gene 5916) (UniProt P13631). Briefly: ATG_RARg_TRANS: Attagene TRANS-FACTORIAL HepG2 Assay for human Retinoic Acid Receptor gamma (RARg) (AID 2283009; active = hit-call score of the fitted dose curve at least 0.9, where 1 is the maximum). In outline:
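Transactivation of exogenous RARg-Gal4 fusion measured as reporter transcript induction after 24 h in transfected HepG2 cells. RNA reverse-transcribed, amplified, fluorescently labeled and resolved by capillary electrophoresis; increase relative to DMSO.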

Assay [11] concerns the target human RAR-related Orphan Receptor beta (RORb), RORB (gene 6096) (UniProt Q92753). Briefly: ATG_RORb_TRANS: Attagene TRANS-FACTORIAL HepG2 Assay for human RAR-related Orphan Receptor beta (RORb) (AID 2283010; active = hit-call score of the fitted dose curve at least 0.9, where 1 is the maximum). Put shortly:
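Read-out is reporter mRNA induction, quantified by RT-PCR with fluorescent capillary electrophoresis, 24 h post-dose in transiently transfected HepG2 expressing exogenous NR-Gal4 chimera. Activity fitted upward versus DMSO.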

The target of assay [12] is human RAR-related Orphan Receptor gamma (RORg), RORC (gene 6097) (UniProt P51449). Briefly: ATG_RORg_TRANS: Attagene TRANS-FACTORIAL HepG2 Assay for human RAR-related Orphan Receptor gamma (RORg) (AID 2283011; active = hit-call score of the fitted dose curve at least 0.9, where 1 is the maximum). In outline:
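Reporter transcripts from a transfected RORg-GAL4 chimera in HepG2 cells were quantified 24 h after dosing by RT-PCR, 6-FAM labelling, HpaI digestion and capillary electrophoresis; increases over DMSO baseline were fitted.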

The target of assay [13] is human Peroxisome Proliferator-activated Receptor delta (PPARd), PPARD (gene 5467) (UniProt Q03181). The assay can be described thus: ATG_PPARd_TRANS: Attagene TRANS-FACTORIAL HepG2 Assay for human Peroxisome Proliferator-activated Receptor delta (PPARd) (AID 2283002; active = hit-call score of the fitted dose curve at least 0.9, where 1 is the maximum). In outline:
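Read-out is induced reporter mRNA, quantified by RT-PCR with fluorescent labelling and capillary electrophoresis after 24 h dosing. Cells are HepG2 transiently carrying multiple GAL4-UAS reporter units driven by exogenous NR-GAL4 chimeras; DMSO serves as baseline.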

For assay [14], the target named is human Peroxisome Proliferator-activated Receptor alpha (PPARa), PPARA (gene 5465) (UniProt Q07869). The assay can be described thus: ATG_PPARa_TRANS: Attagene TRANS-FACTORIAL HepG2 Assay for human Peroxisome Proliferator-activated Receptor alpha (PPARa) (AID 2283001; active = hit-call score of the fitted dose curve at least 0.9, where 1 is the maximum). In outline: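 Reporter transcripts quantified by RT-PCR plus capillary electrophoresis after 24 h treatment, fitted upward relative to DMSO. Cells: human HepG2 transiently carrying multiple GAL4-UAS reporter units driven by NR-Gal4 chimeras.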

Chain of human Retinoic Acid Receptor beta (RARb), RARB (gene 5915) (P10826 whole entry, looked up, the tested form may be a part): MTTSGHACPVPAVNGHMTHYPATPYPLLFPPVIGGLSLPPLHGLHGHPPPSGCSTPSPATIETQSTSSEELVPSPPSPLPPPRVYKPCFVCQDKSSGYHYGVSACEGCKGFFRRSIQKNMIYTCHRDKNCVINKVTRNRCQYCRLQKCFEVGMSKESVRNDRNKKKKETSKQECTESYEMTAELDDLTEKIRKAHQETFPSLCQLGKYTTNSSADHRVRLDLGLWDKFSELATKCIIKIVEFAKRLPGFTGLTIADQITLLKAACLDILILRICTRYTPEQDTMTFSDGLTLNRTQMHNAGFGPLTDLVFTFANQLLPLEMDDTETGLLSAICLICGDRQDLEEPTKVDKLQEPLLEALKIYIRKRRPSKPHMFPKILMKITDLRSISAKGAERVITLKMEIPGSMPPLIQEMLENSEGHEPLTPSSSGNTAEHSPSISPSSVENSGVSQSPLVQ
Chain of Peroxisome proliferator-activated receptor gamma (Homo sapiens) (P37231 whole entry, looked up): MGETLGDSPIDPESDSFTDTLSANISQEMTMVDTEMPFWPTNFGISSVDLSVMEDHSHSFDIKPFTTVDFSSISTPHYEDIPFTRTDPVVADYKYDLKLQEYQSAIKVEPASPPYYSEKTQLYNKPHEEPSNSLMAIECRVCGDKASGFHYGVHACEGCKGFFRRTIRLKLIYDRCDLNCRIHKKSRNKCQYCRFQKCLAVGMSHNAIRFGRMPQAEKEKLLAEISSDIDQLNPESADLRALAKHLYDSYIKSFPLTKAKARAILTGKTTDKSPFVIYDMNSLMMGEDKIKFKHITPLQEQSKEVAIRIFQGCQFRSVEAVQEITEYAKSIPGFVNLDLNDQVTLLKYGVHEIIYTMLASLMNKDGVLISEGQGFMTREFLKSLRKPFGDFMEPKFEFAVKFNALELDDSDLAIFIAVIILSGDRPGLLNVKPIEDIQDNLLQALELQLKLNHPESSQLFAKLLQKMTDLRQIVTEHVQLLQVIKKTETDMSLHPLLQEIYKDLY
Chain of Myc proto-oncogene protein (Homo sapiens) (P01106 whole entry, looked up, the tested form may be a part): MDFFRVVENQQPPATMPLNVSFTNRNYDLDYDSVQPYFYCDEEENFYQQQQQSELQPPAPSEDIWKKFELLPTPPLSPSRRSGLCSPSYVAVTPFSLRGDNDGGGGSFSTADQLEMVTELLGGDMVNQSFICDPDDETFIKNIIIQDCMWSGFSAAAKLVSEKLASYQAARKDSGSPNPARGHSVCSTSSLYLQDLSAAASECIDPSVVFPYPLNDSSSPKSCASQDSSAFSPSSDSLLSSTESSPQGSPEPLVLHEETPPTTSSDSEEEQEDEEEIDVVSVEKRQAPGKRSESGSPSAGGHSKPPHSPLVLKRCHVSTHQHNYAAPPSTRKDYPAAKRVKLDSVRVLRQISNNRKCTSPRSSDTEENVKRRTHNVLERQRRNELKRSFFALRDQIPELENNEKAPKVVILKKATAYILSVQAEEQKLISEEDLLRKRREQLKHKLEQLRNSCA
Chain of human RAR-related Orphan Receptor gamma (RORg), RORC (gene 6097) (P51449 whole entry, looked up, the tested form may be a part): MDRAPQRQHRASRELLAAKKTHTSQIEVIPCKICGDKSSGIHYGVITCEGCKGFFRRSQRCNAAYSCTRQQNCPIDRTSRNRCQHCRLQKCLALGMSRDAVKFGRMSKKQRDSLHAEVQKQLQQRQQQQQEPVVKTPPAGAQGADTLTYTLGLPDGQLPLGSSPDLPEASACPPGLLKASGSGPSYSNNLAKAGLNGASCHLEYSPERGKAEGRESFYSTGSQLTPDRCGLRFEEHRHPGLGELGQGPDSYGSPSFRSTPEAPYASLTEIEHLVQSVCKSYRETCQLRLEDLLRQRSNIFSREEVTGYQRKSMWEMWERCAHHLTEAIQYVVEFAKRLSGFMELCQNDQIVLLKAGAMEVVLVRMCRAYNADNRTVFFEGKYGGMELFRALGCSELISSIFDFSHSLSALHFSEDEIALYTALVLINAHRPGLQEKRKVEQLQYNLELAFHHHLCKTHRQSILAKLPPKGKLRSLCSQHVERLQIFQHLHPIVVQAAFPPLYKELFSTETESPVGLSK
Chain of Nuclear receptor subfamily 1 group I member 2 (Homo sapiens) (O75469 whole entry, looked up, the tested form may be a part): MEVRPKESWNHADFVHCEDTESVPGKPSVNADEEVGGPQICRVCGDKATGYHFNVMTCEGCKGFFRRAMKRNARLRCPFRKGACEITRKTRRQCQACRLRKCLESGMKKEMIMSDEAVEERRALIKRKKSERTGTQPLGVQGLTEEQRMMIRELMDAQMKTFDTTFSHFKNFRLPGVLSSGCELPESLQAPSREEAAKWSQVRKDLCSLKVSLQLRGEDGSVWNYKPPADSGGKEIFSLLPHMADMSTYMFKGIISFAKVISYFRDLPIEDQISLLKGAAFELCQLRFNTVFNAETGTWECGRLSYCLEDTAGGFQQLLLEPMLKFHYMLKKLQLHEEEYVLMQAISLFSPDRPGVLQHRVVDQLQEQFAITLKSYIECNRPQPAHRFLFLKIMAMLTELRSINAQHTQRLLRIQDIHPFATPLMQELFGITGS
Chain of human Retinoic Acid Receptor gamma (RARg), RARG (gene 5916) (P13631 whole entry, looked up, the tested form may be a part): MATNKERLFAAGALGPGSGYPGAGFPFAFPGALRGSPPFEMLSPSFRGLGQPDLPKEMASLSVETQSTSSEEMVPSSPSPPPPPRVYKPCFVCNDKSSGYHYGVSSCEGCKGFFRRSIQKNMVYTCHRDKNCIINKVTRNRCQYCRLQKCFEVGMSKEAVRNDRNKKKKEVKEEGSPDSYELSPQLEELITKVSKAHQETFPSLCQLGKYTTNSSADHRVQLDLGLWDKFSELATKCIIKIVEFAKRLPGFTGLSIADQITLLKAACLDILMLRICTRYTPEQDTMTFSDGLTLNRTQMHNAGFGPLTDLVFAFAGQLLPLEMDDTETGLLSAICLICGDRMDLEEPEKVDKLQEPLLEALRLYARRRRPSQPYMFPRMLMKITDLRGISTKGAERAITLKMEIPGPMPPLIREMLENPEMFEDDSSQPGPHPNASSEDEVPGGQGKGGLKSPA
Chain of Retinoic acid receptor alpha (Homo sapiens) (P10276 whole entry, looked up, the tested form may be a part): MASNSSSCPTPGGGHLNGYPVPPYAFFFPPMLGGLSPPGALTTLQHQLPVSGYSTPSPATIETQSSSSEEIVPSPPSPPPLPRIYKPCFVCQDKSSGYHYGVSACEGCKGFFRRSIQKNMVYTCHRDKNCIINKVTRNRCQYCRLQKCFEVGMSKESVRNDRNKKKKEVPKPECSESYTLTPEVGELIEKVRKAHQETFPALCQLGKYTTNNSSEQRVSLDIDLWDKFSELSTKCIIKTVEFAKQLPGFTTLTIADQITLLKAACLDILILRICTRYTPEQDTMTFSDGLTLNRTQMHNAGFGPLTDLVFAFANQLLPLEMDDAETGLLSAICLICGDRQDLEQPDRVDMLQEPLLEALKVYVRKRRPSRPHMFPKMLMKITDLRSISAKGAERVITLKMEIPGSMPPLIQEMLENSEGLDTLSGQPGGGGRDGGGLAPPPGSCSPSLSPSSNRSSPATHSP
Chain of human Peroxisome Proliferator-activated Receptor delta (PPARd), PPARD (gene 5467) (Q03181 whole entry, looked up, the tested form may be a part): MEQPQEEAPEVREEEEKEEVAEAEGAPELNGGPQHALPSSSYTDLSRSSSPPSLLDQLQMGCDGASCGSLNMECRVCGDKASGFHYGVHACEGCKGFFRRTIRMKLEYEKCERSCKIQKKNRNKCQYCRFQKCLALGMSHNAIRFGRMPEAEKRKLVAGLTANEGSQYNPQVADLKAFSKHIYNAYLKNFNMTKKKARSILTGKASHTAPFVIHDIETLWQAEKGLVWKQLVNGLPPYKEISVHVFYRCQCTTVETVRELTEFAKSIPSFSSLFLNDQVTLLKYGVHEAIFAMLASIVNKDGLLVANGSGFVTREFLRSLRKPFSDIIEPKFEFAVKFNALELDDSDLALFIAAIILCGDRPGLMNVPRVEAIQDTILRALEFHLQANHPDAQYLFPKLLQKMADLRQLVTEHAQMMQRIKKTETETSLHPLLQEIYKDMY
Chain of human RAR-related Orphan Receptor beta (RORb), RORB (gene 6096) (Q92753 whole entry, looked up, the tested form may be a part): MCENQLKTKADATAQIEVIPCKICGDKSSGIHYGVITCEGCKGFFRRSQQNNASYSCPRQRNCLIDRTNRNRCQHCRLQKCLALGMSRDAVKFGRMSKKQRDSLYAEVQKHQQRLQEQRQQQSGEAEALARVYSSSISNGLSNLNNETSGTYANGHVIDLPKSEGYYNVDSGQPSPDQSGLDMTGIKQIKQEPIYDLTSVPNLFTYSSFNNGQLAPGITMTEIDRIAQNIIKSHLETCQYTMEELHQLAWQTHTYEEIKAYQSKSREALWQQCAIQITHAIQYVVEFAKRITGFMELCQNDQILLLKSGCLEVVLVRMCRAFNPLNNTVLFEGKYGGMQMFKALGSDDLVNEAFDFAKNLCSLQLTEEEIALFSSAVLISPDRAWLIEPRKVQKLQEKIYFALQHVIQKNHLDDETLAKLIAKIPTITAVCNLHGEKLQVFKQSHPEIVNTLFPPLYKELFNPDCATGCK

Broadly, the AC50 is the concentration at which the activity in the assay is half-maximal. Take `O=C(/C=C/C=C/c1ccc2c(c1)OCO2)N1CCCCC1`: the result in assay [1], in [2], in assay [4] and in [5] was inactive. Further, the half-maximal activity concentration (AC50) in assay [3] was 47.4 µM (active); in assay [6], 6.43 µM (active); in assay [7], 0.893 µM (active).

For `Cc1c(C)c([N+](=O)[O-])c(C(C)(C)C)c([N+](=O)[O-])c1C`, the result in assay [1], in assay [2], in assay [3], in [4], in assay [5] and in assay [8] was inactive. For the same compound, the compound was classed as inactive in assay [9], in [6], in assay [10], in assay [11] and in assay [12]. In [7], the half-maximal activity concentration (AC50) is 2 µM (active).

In the case of `O=C(O)Cc1c(Cl)ccc(Cl)c1Cl`, the call in assay [1], in assay [2], in [3], in assay [4], in [5] and in assay [13] was inactive. For the same compound, the outcome in [8], in assay [7] and in assay [10] was inactive. The AC50 in assay [6] is 52.1 µM (active).

`CCCCCc1ccc(Cl)cc1`: the compound was classed as inactive in assay [1], in [2], in assay [4], in assay [5], in [7] and in assay [12]. Further, the concentration at half-maximal activity (AC50) in assay [3] is 120 µM (active).

For `Cc1cccc(OCCOc2cccc(C)c2)c1`, the compound was classed as inactive in assay [1], in assay [2], in assay [4], in assay [5] and in [7]. For the same compound, the AC50 in [3] was 26.7 µM (active); in [6] it was 25.7 µM (active).

Take `CC(=O)OC(C)C`: the compound was classed as inactive in assay [1], in [2], in assay [3], in assay [4], in assay [5] and in [13]. Moreover, the compound was classed as inactive in [9], in assay [6], in assay [7], in assay [10] and in [12].

Regarding `COc1ccc(C(Cl)=C(c2ccc(OC)cc2)c2ccc(OC)cc2)cc1`, the compound was classed as inactive in [1], in assay [2], in assay [3], in assay [4], in assay [5] and in assay [8]. The outcome in assay [9], in [10] and in assay [12] was inactive. In addition, the AC50 in assay [7] was 3.67 µM (active).

In the case of `C[Si](C)O[Si](C)(C)O[Si](C)(C)O[Si](C)C`, the result in assay [1], in [2], in assay [3], in assay [4], in assay [5] and in assay [8] was inactive. Further, the compound was classed as inactive in [6], in [7] and in assay [10].

For the compound `CCN(CC#N)c1cccc(C)c1`, the call in assay [1], in assay [2], in assay [3], in [4], in [5] and in [13] was inactive. The call in assay [8], in assay [6], in assay [7] and in assay [12] was inactive.

As for `COc1c2ccoc2cc2oc(=O)ccc12`, the outcome in [1], in assay [2], in assay [3], in [4], in assay [5] and in [14] was inactive. For the same compound, the result in [6] and in [12] was inactive. In assay [7], the AC50 was 36.6 µM (active).

On to `CC(C)=CCC/C(C)=C\C#N`, for which the compound was called inactive in assay [1], in assay [2], in assay [4], in assay [5], in [8] and in assay [6]. The outcome in assay [11] and in [12] was inactive. Also, the results for the half-maximal activity concentration (AC50) in assay [3] and in assay [7] were 26.5 µM (active) and 29.3 µM (active), respectively.

On to `Cc1cnc(NC(=O)C2=C(O)c3ccccc3S(=O)(=O)N2C)s1`, for which the compound was classed as inactive in assay [1], in [2], in assay [3], in assay [4], in [5] and in assay [13]. In addition, the compound was called inactive in assay [8], in assay [9], in [10] and in assay [11]. The concentration at half-maximal activity (AC50) in assay [6] is 40.4 µM (active).

The record behind these values is PubChem BioAssay (EPA / NIEHS).
